Screening results: PubChem BioAssay, National Center for Advancing Translational Sciences (NCATS)
KCNH2 3.1 inh: inhibitors of human KCNH2 3.1 potassium channel isoform. activity change, % (tested at about 1.8 µM). AID 720553. U2OS KCNH2 3.1, thallium flux FluxOr; hits give low values. 0.95% of 340,000 active;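 active means maximum activity change below -70%; inconclusive means maximum activity change from -70% to -50%; inactive means maximum activity change above -50%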;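 further: thallium influx rate constant from kinetic fluorescence after stimulation buffer; on the % scale 0 is the no-effect control and ±100 the full control effect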
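Measured as rate of thallium-driven FluxOr signal in transduced U2OS cells carrying the 3.1 channel, read kinetically for 2 min upon stimulation; values are rate constants scaled to DMSO control wells.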
USP1 inh: USP1/UAF1 (human) deubiquitinase inhibition. O94782. recombinant USP1/UAF1, Ub-Rhodamine cleavage fluorescence. Potency, µM (highest dose often 57.1 µM), inactives show top-dose activity change, negative = inhibition, usual class: inhibitors. 0.23% of 390,000 active; active means well fitted inhibition curve with a large enough effect; inconclusive means small, poorly fitted or top-dose-only effect; inactive means no such curve, though single readings can be large or run the other way; further: potency means the concentration at half of the fitted maximal effect; on the % scale 0 is the no-effect control and ±100 the full control effect; nearly all actives have a fitted effect of over 60% in size
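1 nM enzyme complex + cpd, 15 min RT; start with Ub-Rho 150nM final; kinetic fluorescence ex 480/em 540, 6 reads q60 s. Buffer 50mM HEPES pH 7.8, 0.5mM EDTA, 0.1 mg/ml BSA, 1mM TCEP, 0.01% Tween-20.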
KCNH2 WT inh: KCNH2 (human, wildtype) channel inhibition | 0.37% of 340,000 active | Q12809 | activity change, % at 1.84 µM | U2OS, BacMam KCNH2, thallium flux FluxOr; hits give low values | AID 720551;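 active means maximum activity change below -70%; inconclusive means maximum activity change between -70% and -50%; inactive means maximum activity change above -50%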; further: on the % scale 0 is the no-effect control and ±100 the full control effect
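U2OS cells transduced with wild-type KCNH2 virus are loaded with FluxOr dye for 45 min, and thallium flux is measured in kinetic reads before and after stimulation buffer. Rate constants are normalized to DMSO controls.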
Coupling enz: coupling enzyme interference in Giardia aldolase counter-screen; coupling enzyme system counterscreen, AmpLite Red fluorescence; activity change, negative = inhibition, % at 58.2 µM, hits read low; 0.67% of 290,000 active; AID 2472; in the data active means activity change below about -30%; further: on the % scale 0 is the no-effect control and ±100 the full control effect
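Final compound at 57.5 uM, incubated 10 min at RT with coupling enzyme reagent (glyceraldehyde-3-phosphate), then 20 min with substrate and AmpLite Red detection. Fluorescence read at 525/598 nm; tests interference with the coupling assay, not aldolase inhibition.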
Giardia kill: kills Giardia lamblia | Giardia lamblia trophozoite viability | activity change, % at 7.66 µM, hits read low | 0.15% of 340,000 active | AID 540267; in the data active means activity change below about -80%; inconclusive means between about -30% and that limit;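 further: parasites exposed to compound for two days anaerobically before the ATP read; on the % scale 0 is the no-effect control and ±100 the full control effect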
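Luminescence from cellular ATP indicates surviving trophozoites (100 cells/well) following 48 hrs anaerobic compound treatment at 37 deg C; signal develops 15-30 min at room temperature.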
CASP1 redox cat: counter-screen for redox active human caspase-1 inhibitors with catalase. shares compounds with Coupling enz. caspase-1 Ac-WEHD-AFC fluorescence rate, catalase buffer. Potency, µM (doses to about 57.5 µM), inactives show at the top dose activity change, negative = inhibition, actives largely listed as inhibitors. 30 tested, under 10 active
Casp1 confirm: blocks human caspase-1 activity in concentration-response; shares compounds with Coupling enz; purified caspase-1, fluorogenic substrate cleavage; Potency, µM (series often up to 57.5 µM), for the others: at the highest dose activity change, negative = inhibition, most hits filed as inhibitors; 20% of 60 active; AID 896
CASP7 inh CRC: confirmation of allosteric or competitive inhibitors of human caspase-7; recombinant caspase-7, fluorogenic substrate cleavage; AID 897; shares compounds with Coupling enz; Potency, µM (highest dose often 57.5 µM), inactives show top-dose activity change, negative = inhibition, most hits filed as inhibitors; 60 tested, under 10 active; active means well fitted inhibition curve with a large enough effect in the main read-out, with a control signal flat, not every such curve was filed as active; inconclusive means small, poorly fitted or top-dose-only effect, or a change in a side signal; inactive means no such curve, though single readings can be large or run the other way
Casp7 cysteine: caspase-7 inhibition with cysteine present | shares compounds with Coupling enz | caspase-7 enzyme with cysteine, fluorogenic substrate, redox counterscreen | Potency, µM (doses to about 57.5 µM), without a hit: at the top dose activity change, negative = inhibition, usual class: inhibitors | 60 tested, under 10 active | AID 908
CASP7 redox cat: inhibits caspase-7 in catalase buffer, redox counter-screen; shares compounds with Coupling enz; Caspase-7 Ac-DEVD-AFC fluorescence rate, catalase buffer; Potency, µM (highest dose often 57.5 µM), for the others: at the top dose activity, negative = inhibition, actives largely listed as inhibitors; 30 tested, under 10 active; AID 909
CASP1 redox cys: caspase-1 inhibition with cysteine present. shares compounds with Coupling enz. recombinant caspase-1, fluorogenic substrate, cysteine buffer. Potency, µM (doses to about 57.5 µM), for the others: at the highest dose activity change, negative = inhibition, hits mostly inhibitors. 60 tested, under 10 active. AID 929
Active calls of the source: *; i = inactive; ? = inconclusive; . = no result shown; ! = a repeat was not active. Rows were chosen to be rich in hits. Some 1.7% of all compounds tested hit in one or more screens of this group. Unless noted, the call rests on the fitted dose curve; in most records, active means well fitted inhibition curve with a large enough effect in the main read-out, with a control signal flat; inconclusive means small, poorly fitted or top-dose-only effect, or a change in a side signal; inactive means no such curve, though single readings can be large or run the other way.

SMILES	KCNH2 3.1 inh	USP1 inh	KCNH2 WT inh	Coupling enz	Giardia kill	others
O=C1CC(=C(c2ccccc2)c2ccccc2)C(=O)N1CCCCN1CCN(c2cccc(Cl)c2)CC1	-74.1*	-24.3%	-75.4*	3.5	-3.4
CC1=C(C(=O)Nc2cc(-c3cccc(F)c3)[nH]n2)C2(CCCCC2)OC1=O	2.3	-18.6%	-0.3	-2.3	17.6	CASP1 redox cat=-2.1%;Casp1 confirm=-8.4%;CASP7 inh CRC=-35.2%;Casp7 cysteine=-38.2%;CASP7 redox cat=-11.1%;CASP1 redox cys=2.5%
Cc1c(NC(=O)c2cccc(F)c2)c(=O)n(-c2ccccc2)n1C	-109.1*	-3.6%	-2.9	-0.2	-5.2
C=CCn1c(NC(=O)c2ccccc2Cl)c(C#N)c2nc3ccccc3nc21	1.9	15.8µM*	0.4	-51.6*	-19.6
CCN(C(=O)COC(=O)CCC(=O)c1ccc(C)cc1)c1c(N)n(Cc2ccccc2)c(=O)[nH]c1=O	-2.9	-7.0%	2.1	.	-9.0
O=C(N/N=C\c1ccc([N+](=O)[O-])s1)C1COc2ccccc2O1 (configuration not stated)	-13.9	-14.5%	-30.4	0.2	-85.1*
CCOC(=O)CSc1nnc(-c2cccs2)n1-c1ccccc1	12.2	-5.5%	-3.6	4.5	-17.6
COc1cc(N[C@@H](C)CCCN)c2ncccc2c1	.	.	.	-33.5*	.	Casp1 confirm=-41.6%;CASP7 inh CRC=-19.7%;Casp7 cysteine=-7.4%;CASP1 redox cys=-5.0%
COc1ccc2c(c1)C(=O)N(c1ccccc1OC)C(=O)C2	16.9	?	-0.4	-10.8	16.2	CASP1 redox cat=?;Casp1 confirm=?;CASP7 inh CRC=-12.0%;Casp7 cysteine=-7.5%;CASP7 redox cat=-12.2%;CASP1 redox cys=?
CCc1ccc(NC(=O)CCCc2nc(-c3ccco3)no2)cc1	.	-16.4%	.	.	.
Cc1ccsc1C=Nc1ccc(O)cc1	-8.2	2.24µM*	-0.4	-49.7*	-4.9	CASP1 redox cat=-0.7%;Casp1 confirm=-11.4%;CASP7 inh CRC=-2.9%;Casp7 cysteine=-1.5%;CASP7 redox cat=-5.5%;CASP1 redox cys=3.2%
CCc1cccc(Nc2ncnc3onc(-c4ccc(F)cc4)c23)c1	.	10.6%	.	.	.
CSc1nc(-c2ccco2)nn1S(=O)(=O)c1ccc(C)cc1	-4.9	-16.6%	-3.1	-34.3*	?
COc1ccc(-c2nc(Cn3c(SCc4ccccc4F)nc4ccncc43)c(C)o2)cc1OC	.	-17.6%	.	.	.
O=C(NC(=S)Nc1ccccn1)c1ccc(-c2ccccc2)cc1	-17.9	-16.7%	5.1	.	-89.9*
Cc1ccc(CNc2ccc3c(c2)OCO3)cc1	.	28.2µM*	14.1	-36.6*	-5.3
Cc1cc(O)c(-c2n[nH]c3c2C(c2cccc(O)c2)N(Cc2cccnc2)C3=O)cc1Cl (configuration not stated)	2.0	-10.2%	4.5	2.9	0.7	Casp1 confirm=-6.6%;CASP7 inh CRC=-25.3%;Casp7 cysteine=-30.1%;CASP1 redox cys=14.5%
O=C(Nc1ccnn1C1CCN(C/C=C/c2ccccc2)CC1)C1CCCC1	-79.7*	-8.7%	2.7	.	21.7
O=C(Nc1ccc2c(c1)OCO2)C1CCCN(c2nc3ccccc3s2)C1 (configuration not stated)	-26.0	-16.4%	-14.7	-7.3	-8.5	CASP1 redox cat=0.6%;Casp1 confirm=-8.8%;CASP7 inh CRC=-7.0%;Casp7 cysteine=-4.0%;CASP7 redox cat=-6.4%;CASP1 redox cys=6.8%
N#C/C(=C\c1coc2ccccc2c1=O)C(N)=S	3.0	-16.0%	11.5	8.9	-5.3
Cc1cccc(NC(=O)C2CCCN(c3nc4ccccc4s3)C2)c1C (configuration not stated)	.	-23.3%	.	.	.
CCOc1ccc(CCNS(=O)(=O)c2c(C)nc3sc(C)cn3c2=O)cc1OCC	.	-12.4%	.	.	.
O=C(Cn1c(=O)n(Cc2ccc3c(c2)OCO3)c(=O)c2oc3ccccc3c21)Nc1ccccc1	.	21.1%	.	.	.
CCCCc1ccc(NC(=O)C(=O)NCCN2CCN(Cc3ccc([N+](=O)[O-])cc3)CC2)cc1	-169.1*	-12.4%	-245.1*	0.9	31.2
COc1cc(C(=O)N2CCN(C3CCCCC3)CC2)cc(OC)c1OC	4.4	-21.4%	6.3	1.6	1.0
SMILES	KCNH2 3.1 inh	USP1 inh	KCNH2 WT inh	Coupling enz	Giardia kill	others
CC(=O)NCCC(=O)Nc1cc(S(=O)(=O)N2CCCCC2)ccc1Oc1ccccc1	-16.8	-2.9%	-70.7*	.	-5.7
CC(=O)Nc1ccc(S(=O)(=O)c2ccnc3cc(Cl)ccc23)cc1	-1.8	-4.9%	-8.1	.	.
Cc1cccc(C)c1-n1nnnc1S(=O)(=O)Cc1ccccc1Cl	-94.4*	-10.6%	-8.5	2.2	12.2
CC(NCc1cccc(OCc2ccccc2)c1)C(O)c1ccccc1 (configuration not stated)	-148.4*	-21.9%	21.6	-0.1	10.9
CCN(c1ccccc1)S(=O)(=O)c1cccc(C(=O)NCCOc2ccccc2OC)c1	-15.4	-19.7%	9.2	.	1.7
Nc1ccc(N2CCCCCC2)cc1	.	.	.	-35.5*	.
Cc1cc(-c2ccc(C)c(S(=O)(=O)N3CCN(c4cccc(C(F)(F)F)c4)CC3)c2)on1	.	-12.3%	.	.	.
C[N+]1(CCN2C(=O)C3CC=C(Cl)CC3C2=O)CCOCC1 (configuration not stated)	1.3	-17.6%	2.5	4.5	16.3
COc1cc(NC(=O)CN(C)Cc2ccc(OC(F)F)cc2)c(C)cc1[N+](=O)[O-]	-35.5	-18.2%	33.5	0.8	12.0
O=C(Nc1cccc(-c2csc(Nc3ccc(Cl)cc3)n2)c1)c1ccccc1	-14.0	?	19.4	-0.6	10.7
COc1ccc(Br)cc1CNc1ccc(O)cc1	12.1	?	3.6	-62.8*	-0.6	CASP1 redox cat=1.1%;Casp1 confirm=-2.5%;CASP7 inh CRC=-0.9%;Casp7 cysteine=2.7%;CASP7 redox cat=-4.6%;CASP1 redox cys=7.6%
Oc1ccccc1C1Nc2cccc3cccc(c23)N1	2.1	-24.5%	4.1	-34.5*	-23.8
Cc1ccc(CNC(=O)c2cnc3c(-c4ccc(F)cc4)c(C)nn3c2C)o1	.	-1.7%	.	.	.
